Source: PubChem BioAssay (several laboratories)
In the library only some 27% were active in any assay of this set; here they are far more common.
CYP2C9 activ = human CYP2C9 activators, primary screen, biochemical, luminescence. recombinant CYP2C9, luciferin-H conversion; stronger effect = higher value; factor 1 = untreated enzyme, 0 = blocked. activation factor at 5 µM. Cytochrome P450 2C9 (Homo sapiens), P11712. actives 1.4% (n = 96,000);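 active = activation factor of 2 or more for CYP2C9 at a 5 µM dose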
CYP2C19 inh = blockers of cytochrome P450 2C19 activity – biochemical, luminescence, ADME assay, primary screen; P33261; inhibition, % at 5 µM; actives 21% (n = 96,000); CYP2C19 Supersomes, luciferin-H EGE luminescence, 30 min;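 active = CYP2C19 inhibition above a set limit at 5 µM in the primary screen, cut at about 50% in these data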
CYP2C9 inhib = blockers of cytochrome P450 2C9 activity – biochemical, luminescence, ADME assay, primary screen; actives 20% (n = 96,000); P11712; AID 777, 2007; inhibition, % at 5 µM; CYP2C9 Supersomes, luciferin-H conversion;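 active = blocking of liver enzyme CYP2C9 beyond about 50% at 5 µM, limit read from the data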
CYP2C19 act = human CYP2C19 activators, primary screen, biochemical, luminescence. Cytochrome P450 2C19 (Homo sapiens), P33261. recombinant CYP2C19, luciferin-H EGE luminescence; stronger effect = higher value; 0 = fully inhibited enzyme, 1 = untreated enzyme. activation factor at 5 µM. 96,000 tested, under 10 active. AID 1025, 2008;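 active = activation factor of at least 2 at 5 µM in the primary screen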
Cav32 inh = Cav3.2 calcium influx blockers – cell-based, Fluo-4 calcium fluorescence, FDSS, MLSMR library, primary screen; AID 449739, 2010; actives 4% (n = 100,000); Voltage-dependent T-type calcium channel subunit alpha-1H (Homo sapiens), O95180; Cav3.2-expressing cells; stronger effect = lower value; B-score at 10 µM;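 active = single-dose well whose peak fluorescence ratio is a statistical outlier from its plate by either plate-standardised score or position-corrected B-score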
Numbers stand for hits; n = inactive; x = no result given.

SMILES	CYP2C9 activ	CYP2C19 inh	CYP2C9 inhib	CYP2C19 act	Cav32 inh
CC(=O)N1CCn2c3ccc(C)cc3c3cccc1c32	x	x	x	x	n
CC(C)=C1C2CCC1C1C(=O)N(NC(=O)COc3ccc(C(C)(C)C)cc3)C(=O)C21 (stereo unspecified)	n	n	n	n	-8.37
CCCc1nc2ccc(NC(=O)NCCC(=O)OCC)cc2c(=O)n1Cc1cccc(Cl)c1	n	n	n	n	n
Cc1ccc2nc(SCC(=O)Nc3ccc4c(c3)OCCO4)[nH]c2c1	n	n	83	n	n
O=C(Cn1nnc(-c2ccccc2F)n1)Nc1cccc2ncccc12	n	63	n	n	n
C#CCNC(=O)C1=C[C@@H](C2CCCCC2)C[C@@H](OCCCCO)O1	x	x	x	x	n
CC(=O)N1CCC(C(=O)Nc2ccccc2)(N(Cc2ccccc2)C(=O)c2cccnc2)CC1	n	n	n	n	n
COCCCNC(=O)c1ccccc1NS(=O)(=O)c1ccc(C)cc1	n	74	n	n	n
Cn1c(=O)n(C)c2cc(S(=O)(=O)NCc3ccccc3)ccc21	n	n	n	n	n
CCn1c(SCc2ccc(C(=O)OC)o2)nnc1-c1c[nH]c2ccccc12	n	98	83	n	n
CC(=N/O)/C(=N\O)c1ccc(C)o1	n	n	n	n	n
COc1ccccc1NC(=O)CN1CCN(CC(=O)Nc2ccc3c(c2)OCO3)CC1	n	88	n	n	n
CCS(=O)(=O)C(=C1NCCO1)S(=O)(=O)CC	n	n	n	n	n
COc1ccc(S(=O)(=O)Nc2ccc3c(c2)OCO3)cc1	n	93	56	n	n
Cc1cc(NC(=O)CSc2nnc(-c3ccncc3)n2N)ccc1Br	n	n	87	n	n
CN1CCC(OC(=O)COc2ccc(C(C)(C)C)cc2)CC1	n	n	n	n	x
CCC(C)NC(=O)c1ccc(CS(=O)(=O)Cc2ccc(Cl)cc2)o1 (stereo unspecified)	n	67	63	n	n
COC(=O)c1cccc(NC(=O)CSc2nnc(COc3cccc(C)c3)n2C)c1	n	n	n	n	n
Cc1ccc(C(=O)Nc2ccc(OCc3ccccc3)cc2)cc1[N+](=O)[O-]	n	n	n	n	n
Cc1ccccc1NC(=O)CSc1nc2c(c(-c3ccco3)c1C#N)CCCC2	n	n	n	n	n
O=C(C1CCCCC1)N1CCCC(c2nc(-c3ccc(F)cc3)no2)C1 (stereo unspecified)	n	n	n	n	n
CCCCNS(=O)(=O)c1ccc(OC)c(C)c1	x	x	x	x	n
COc1ccc(CCNC(=O)c2nn(C)cc2Cl)cc1	n	70	n	n	n
COC(=O)C1N[C@@H]([C@@H](NC(=O)COc2ccccc2)C(=O)NCc2ccc(OC)cc2)SC1(C)C (stereo partly specified)	x	x	x	x	n
Cc1cc(OC(=O)c2ccccc2Br)cc(=O)n1C	n	n	n	n	x
SMILES	CYP2C9 activ	CYP2C19 inh	CYP2C9 inhib	CYP2C19 act	Cav32 inh
Cn1c(C(=O)N2CCCc3ccccc32)cc2c(=O)n3ccccc3nc21	n	n	64.7	n	x
O=C(O)c1cc(NCc2ccccc2)ccc1N1CCOCC1	n	n	n	n	n
Cc1ccc(-c2nnc(N3CCN(c4ccccn4)CC3)c3ccccc23)cc1	n	n	n	n	x
COC(=O)CCCNS(=O)(=O)c1ccc2ccccc2c1	x	x	x	x	n
Cc1sc2nc(SCC(=O)OC(C)C)n(C)c(=O)c2c1C	n	n	n	n	n
c1ccc(-c2cc3n(c2)CCc2ccccc2-3)cc1	x	x	x	x	n
O=C(CSc1ccsc1[N+](=O)[O-])NCCc1ccccc1	n	n	55	n	n
CCCCCCC(C)n1cc(C(C)=O)c(=O)[nH]c1=O (stereo unspecified)	n	n	n	n	n
COc1ccc(CCNC(=O)c2cc3ccccn3n2)c(OC)c1OC	n	75	n	n	n
C=CCSc1nnc(C)n1-c1ccc(Cl)cc1	n	51.7	n	n	n
COc1ccc(-c2nc(SC)n(C)c(=O)c2C#N)cc1OC	n	n	95.0	n	n
O=C1c2ccccc2C(O)(c2ncc[nH]2)N1CCc1ccccc1 (stereo unspecified)	n	92	n	n	n
C=CCSc1nnc2n(-c3ccccc3OC)c(=O)c3c4c(sc3n12)CCC4	n	n	n	n	n
Cc1noc(C)c1S(=O)(=O)N1CCN(C(c2ccccc2)c2ccc(Cl)cc2)CC1 (stereo unspecified)	n	75.4	77.0	n	n
COc1ccc(CCN(Cc2cc3cc(C)ccc3[nH]c2=O)C(=O)N2CCCC2)cc1OC	n	n	98	n	n
CCOC(=O)CN(Cc1ccccc1)S(=O)(=O)c1ccc(NC(C)=O)cc1	n	n	n	n	n
O=C1c2ccccc2C(Nc2ccc(S(=O)(=O)N3CCOCC3)cc2)N1Cc1ccco1 (stereo unspecified)	n	n	60	n	n
Cc1ccc(-n2c(C)cc(C(=O)CSc3nncs3)c2C)cc1	n	100	90	n	n
NC(=O)C1CC(=O)N(Cc2ccc3c(c2)OCO3)C(=Nc2ccccc2)S1 (stereo unspecified)	n	96	52	n	n
NS(=O)(=O)c1ccc(NC(=O)C2CCCN(S(=O)(=O)c3ccc(F)cc3)C2)cc1 (stereo unspecified)	n	n	n	n	n
CSc1cccc(NC(=O)C(C)NS(=O)(=O)c2ccc(F)cc2)c1 (stereo unspecified)	n	61.8	n	n	n
O=C(Nc1ccc(N2CCOCC2)c(Cl)c1)c1ccc(Br)o1	n	58	51	n	n
Cc1cc(NC(=O)CSc2nnc(COc3cccc(C)c3C)n2Cc2ccco2)no1	n	n	n	n	n
COC(=O)C1=C(O)/C(=C\c2ccc(CNC(=O)C(=O)Nc3ccc(C)cc3)o2)N=C1C	n	59	88	n	n
COC(=O)c1ccc(C2CC(=O)NC3=C2C(=O)CCC3)cc1 (stereo unspecified)	n	n	n	n	n
SMILES	CYP2C9 activ	CYP2C19 inh	CYP2C9 inhib	CYP2C19 act	Cav32 inh
CCCC/C=C/C(NC(=O)c1ccc(-c2ccccc2)cc1)c1ccccc1 (stereo unspecified)	x	x	x	x	n
C[C@@H](C(=O)Nc1ccc2ccccc2c1)[C@H]1C[C@]1(C)[C@H](NP(=O)(c1ccccc1)c1ccccc1)c1ccccc1	x	x	x	x	n
O=C1CC(N2CCCc3ccccc32)C(=O)N1c1ccccc1Cl (stereo unspecified)	x	x	x	x	n
CCOC(=O)Cc1[nH]nc2c1C(C1C=CCCC1)C(C#N)=C(N)O2 (stereo unspecified)	n	86.9	70.8	n	n
Cc1cccc(C)c1Nc1nc2ccccc2o1	n	n	64.3	n	n
CCC(C)C(=O)N1CCCC(c2nc(-c3cccs3)no2)C1 (stereo unspecified)	n	n	n	n	n
